In PubChem BioAssay (EPA / NIEHS):
Records with an inconclusive call do not appear. The source made the active and inactive calls. The calls were made as follows: active = hit-call score of the fitted dose curve at least 0.9, where 1 is the maximum; inconclusive = response in the unintended direction; inactive = score below 0.9.

Target: Peroxisome proliferator-activated receptor gamma (Homo sapiens) (UniProt P37231)
Experiment: ATG_PPARg_TRANS: Attagene TRANS-FACTORIAL HepG2 Assay for human Peroxisome Proliferator-activated Receptor-gamma (PPARg) (AID 2283007)
Outline: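 Read-out: reporter mRNA induction, detected by fluorescence after RT-PCR and capillary electrophoresis. Transiently transfected human HepG2 liver cells carrying a chimeric NR-Gal4 construct were dosed for 24 h; activity was fitted upward relative to DMSO.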

Chain of Peroxisome proliferator-activated receptor gamma (Homo sapiens) (P37231 whole entry, looked up): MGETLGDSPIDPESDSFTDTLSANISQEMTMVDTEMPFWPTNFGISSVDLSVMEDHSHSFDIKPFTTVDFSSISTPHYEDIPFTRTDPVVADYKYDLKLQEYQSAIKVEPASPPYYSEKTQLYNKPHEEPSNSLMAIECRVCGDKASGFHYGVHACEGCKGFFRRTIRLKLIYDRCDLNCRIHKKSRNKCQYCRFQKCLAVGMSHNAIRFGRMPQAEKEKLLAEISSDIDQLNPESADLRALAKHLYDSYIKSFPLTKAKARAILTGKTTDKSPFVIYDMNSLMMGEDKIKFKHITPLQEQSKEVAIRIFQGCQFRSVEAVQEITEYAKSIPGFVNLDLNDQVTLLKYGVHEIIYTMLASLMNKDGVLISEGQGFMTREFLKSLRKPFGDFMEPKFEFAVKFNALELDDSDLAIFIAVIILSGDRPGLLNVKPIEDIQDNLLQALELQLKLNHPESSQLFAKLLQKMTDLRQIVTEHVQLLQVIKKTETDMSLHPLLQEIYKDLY

| SMILES | outcome | AC50 |
| --- | --- | --- |
| COc1cccc(-c2ccc(/C=C\CN3CCCCCC3)cc2Cl)c1 | inactive | – |
| O=C1CCC(N2C(=O)c3ccccc3C2=O)C(=O)N1 (centres undefined) | inactive | – |
| O=C1OC(=O)C2C3C=CC(C3)C12 (centres undefined) | inactive | – |
| CCOCCOCCOCCO | inactive | – |
| O=C(CCCCCCCCc1cccnc1)N1CCC(C=C(c2ccccc2)c2ccccc2)CC1 | – | 1.41 µM (active) |
| CC[C@H](C)C(=O)O[C@H]1C[C@@H](C)C=C2C=C[C@H](C)[C@H](CC[C@@H]3C[C@@H](O)CC(=O)O3)[C@H]21 | inactive | – |
| O=c1n(CC2CO2)c(=O)n(CC2CO2)c(=O)n1CC1CO1 (centres undefined) | inactive | – |
| CCCCCCCCCCCCCCCO | inactive | – |
| CC(C)=CCC/C(C)=C\CO | – | 36.5 µM (active) |
| C=CC(=C)CCC=C(C)C | – | 100 µM (active) |
| CCOc1cccc(-n2cc(C(=O)N3CCN(c4cc(C(=O)O)c5ccccc5c4)CC3)nc2-c2ccc(C)cc2)c1 | – | 7.92 µM (active) |
| CCCC(=O)OCC | inactive | – |
| Cn1c(=O)cc(Oc2ccc(F)cc2F)c2cnc(NCC(C)(C)O)nc21 | – | 6.3 µM (active) |
| CCCCCCc1ccc(O)cc1O | – | 31.2 µM (active) |
| CCC(C)(C)C(=O)O[C@H]1C[C@@H](C)C=C2C=C[C@H](C)[C@H](CC[C@@H]3C[C@@H](O)CC(=O)O3)[C@H]21 | inactive | – |
| Fc1ccccc1[C@@H](F)COC1CCC(Nc2ncnc3[nH]ncc23)CC1 (some centres undefined) | inactive | – |
| O=C(O)c1cc(N=Nc2ccc(S(=O)(=O)Nc3ccccn3)cc2)ccc1O | – | 57.4 µM (active) |
| CCn1nc(Cc2ccccc2)cc1C1CCN(C[C@H]2C[C@H](N(C)[C@@H](C(=O)O)C(C)C)C[C@@H]2c2cccc(F)c2)CC1 | inactive | – |

Target: Nuclear receptor subfamily 1 group I member 2 (Homo sapiens) (UniProt O75469)
Sequence (O75469 whole entry, looked up): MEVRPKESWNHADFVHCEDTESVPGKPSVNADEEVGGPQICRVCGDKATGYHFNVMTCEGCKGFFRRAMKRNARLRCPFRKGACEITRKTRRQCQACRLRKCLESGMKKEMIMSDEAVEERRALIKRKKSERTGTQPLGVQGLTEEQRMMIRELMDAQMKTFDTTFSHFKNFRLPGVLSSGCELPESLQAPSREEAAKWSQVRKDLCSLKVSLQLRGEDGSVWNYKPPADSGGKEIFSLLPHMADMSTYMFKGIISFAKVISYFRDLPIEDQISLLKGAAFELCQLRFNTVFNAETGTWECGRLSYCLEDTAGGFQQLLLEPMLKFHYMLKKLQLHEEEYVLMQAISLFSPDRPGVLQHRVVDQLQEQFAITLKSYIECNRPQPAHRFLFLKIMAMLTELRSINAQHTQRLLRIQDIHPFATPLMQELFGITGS
Experiment: ATG_PXR_TRANS: Attagene TRANS-FACTORIAL HepG2 Assay for human Pregnane X Receptor (PXR) (AID 2283008)
Outline: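 Multiplexed TRANS reporter panel in HepG2; this component tracks PXR-Gal4-driven reporter mRNA after 24 h dosing, measured by RT-PCR with capillary electrophoresis fluorescence, fitted against DMSO.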

| SMILES | AC50 | outcome |
| --- | --- | --- |
| COc1cccc(-c2ccc(/C=C\CN3CCCCCC3)cc2Cl)c1 | 4.81 µM (active) | – |
| O=C1OC(=O)C2C3C=CC(C3)C12 (centres undefined) | – | inactive |
| COCCOc1cc2cc(C(=O)NC3CCN(C(C)C)CC3)n(CC(=O)Nc3ccc(Cl)cn3)c2cn1 | – | inactive |
| CC(=O)OC[C@H]1O[C@@](COC(C)=O)(O[C@H]2O[C@H](COC(C)=O)[C@@H](OC(C)=O)[C@H](OC(C)=O)[C@H]2OC(C)=O)[C@@H](OC(C)=O)[C@@H]1OC(C)=O | – | inactive |
| O=C(CCCCCCCCc1cccnc1)N1CCC(C=C(c2ccccc2)c2ccccc2)CC1 | 1.08 µM (active) | – |
| CC[C@H](C)C(=O)O[C@H]1C[C@@H](C)C=C2C=C[C@H](C)[C@H](CC[C@@H]3C[C@@H](O)CC(=O)O3)[C@H]21 | 2.51 µM (active) | – |
| CC(C)=CCC/C(C)=C\CO | 8.73 µM (active) | – |
| C=CC(=C)CCC=C(C)C | – | inactive |
| CC1=CC(=O)CC(C)(C)C1 | – | inactive |
| CC(C)CC(C)(O)C#CC(C)(O)CC(C)C (centres undefined) | 11.9 µM (active) | – |
| Cn1c(=O)cc(Oc2ccc(F)cc2F)c2cnc(NCC(C)(C)O)nc21 | – | inactive |
| CCCCCCc1ccc(O)cc1O | – | inactive |
| CN(C)c1ccc(N=NS(=O)(=O)O)cc1 | – | inactive |
| Fc1ccccc1[C@@H](F)COC1CCC(Nc2ncnc3[nH]ncc23)CC1 (some centres undefined) | – | inactive |
| CCn1nc(Cc2ccccc2)cc1C1CCN(C[C@H]2C[C@H](N(C)[C@@H](C(=O)O)C(C)C)C[C@@H]2c2cccc(F)c2)CC1 | – | inactive |
| Cn1c(=O)c2c(ncn2C)n(C)c1=O | – | inactive |

Target: human Retinoic Acid Receptor gamma (RARg), RARG (gene 5916) (UniProt P13631)
Sequence (P13631 whole entry, looked up): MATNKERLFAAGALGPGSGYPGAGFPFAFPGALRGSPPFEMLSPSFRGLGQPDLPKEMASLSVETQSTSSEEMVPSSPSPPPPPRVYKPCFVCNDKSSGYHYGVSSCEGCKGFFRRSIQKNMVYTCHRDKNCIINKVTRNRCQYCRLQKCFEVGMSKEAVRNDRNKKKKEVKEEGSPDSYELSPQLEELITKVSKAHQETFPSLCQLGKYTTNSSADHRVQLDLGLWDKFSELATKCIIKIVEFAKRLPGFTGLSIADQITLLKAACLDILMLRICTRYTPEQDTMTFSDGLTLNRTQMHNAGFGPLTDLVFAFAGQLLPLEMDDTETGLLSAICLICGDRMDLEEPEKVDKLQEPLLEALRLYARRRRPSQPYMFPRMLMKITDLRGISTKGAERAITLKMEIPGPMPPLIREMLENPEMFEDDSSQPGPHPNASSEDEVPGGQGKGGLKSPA
Experiment: ATG_RARg_TRANS: Attagene TRANS-FACTORIAL HepG2 Assay for human Retinoic Acid Receptor gamma (RARg) (AID 2283009)
Outline: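 TRANS format measured activity of exogenous NR-GAL4 fusion (RARg) in transfected HepG2 liver cells after 24 h dosing. Induced reporter RNA was detected by RT-PCR/capillary electrophoresis fluorescence, analysed in the positive direction against DMSO.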

| SMILES | outcome |
| --- | --- |
| COCCOc1cc2cc(C(=O)NC3CCN(C(C)C)CC3)n(CC(=O)Nc3ccc(Cl)cn3)c2cn1 | inactive |
| CC(C)CC(C)(O)C#CC(C)(O)CC(C)C (centres undefined) | inactive |
| CCC(C)(C)C(=O)O[C@H]1C[C@@H](C)C=C2C=C[C@H](C)[C@H](CC[C@@H]3C[C@@H](O)CC(=O)O3)[C@H]21 | inactive |

Target: human RAR-related Orphan Receptor beta (RORb), RORB (gene 6096) (UniProt Q92753)
Sequence (Q92753 whole entry, looked up): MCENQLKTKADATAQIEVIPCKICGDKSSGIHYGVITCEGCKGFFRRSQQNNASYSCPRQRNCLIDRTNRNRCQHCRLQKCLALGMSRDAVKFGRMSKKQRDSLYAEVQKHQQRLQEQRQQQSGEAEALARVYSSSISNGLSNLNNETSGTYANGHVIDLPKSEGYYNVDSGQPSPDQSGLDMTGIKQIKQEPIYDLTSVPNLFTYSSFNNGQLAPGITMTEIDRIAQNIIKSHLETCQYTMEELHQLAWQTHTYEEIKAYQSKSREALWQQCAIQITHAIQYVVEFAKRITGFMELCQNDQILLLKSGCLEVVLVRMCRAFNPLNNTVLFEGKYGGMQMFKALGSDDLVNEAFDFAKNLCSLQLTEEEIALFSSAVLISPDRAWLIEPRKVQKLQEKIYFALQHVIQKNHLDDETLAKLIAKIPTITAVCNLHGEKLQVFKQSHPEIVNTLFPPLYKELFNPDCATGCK
Experiment: ATG_RORb_TRANS: Attagene TRANS-FACTORIAL HepG2 Assay for human RAR-related Orphan Receptor beta (RORb) (AID 2283010)
Outline: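 Transfect HepG2 with multiple GAL4-UAS reporter transcription units; dose chemicals for 24 h; isolate RNA, reverse-transcribe and PCR-amplify reporter sequences; label, digest and resolve fragments by capillary electrophoresis; fit increases relative to DMSO.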

| SMILES | outcome |
| --- | --- |
| On1ccccc1=S | inactive |
| CC(=O)OCCC(C)C | inactive |
| COCCOc1cc2cc(C(=O)NC3CCN(C(C)C)CC3)n(CC(=O)Nc3ccc(Cl)cn3)c2cn1 | inactive |
| O=c1n(CC2CO2)c(=O)n(CC2CO2)c(=O)n1CC1CO1 (centres undefined) | inactive |
| CC1=CC(=O)CC(C)(C)C1 | inactive |
| Nc1nc2ncc(CNc3ccc(C(=O)N[C@@H](CCC(=O)O)C(=O)O)cc3)nc2c(=O)[nH]1 | inactive |
| O=C(O)c1cc(N=Nc2ccc(S(=O)(=O)Nc3ccccn3)cc2)ccc1O | inactive |
| Cn1c(=O)c2c(ncn2C)n(C)c1=O | inactive |

Target: human RAR-related Orphan Receptor gamma (RORg), RORC (gene 6097) (UniProt P51449)
Sequence (P51449 whole entry, looked up): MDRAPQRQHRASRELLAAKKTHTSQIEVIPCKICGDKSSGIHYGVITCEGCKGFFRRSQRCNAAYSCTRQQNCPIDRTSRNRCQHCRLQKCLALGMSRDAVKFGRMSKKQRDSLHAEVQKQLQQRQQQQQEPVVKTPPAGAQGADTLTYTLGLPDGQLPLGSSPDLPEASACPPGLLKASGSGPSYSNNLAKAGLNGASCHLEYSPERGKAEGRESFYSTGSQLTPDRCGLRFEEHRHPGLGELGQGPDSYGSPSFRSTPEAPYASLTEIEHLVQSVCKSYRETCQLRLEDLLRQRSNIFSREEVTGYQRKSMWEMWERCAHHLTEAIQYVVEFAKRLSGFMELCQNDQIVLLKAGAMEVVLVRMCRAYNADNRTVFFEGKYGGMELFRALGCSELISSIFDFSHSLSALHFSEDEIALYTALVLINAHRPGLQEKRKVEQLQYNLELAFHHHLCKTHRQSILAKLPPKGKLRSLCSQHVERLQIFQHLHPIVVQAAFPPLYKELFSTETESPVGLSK
Experiment: ATG_RORg_TRANS: Attagene TRANS-FACTORIAL HepG2 Assay for human RAR-related Orphan Receptor gamma (RORg) (AID 2283011)
Outline: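 Chimeric RORg-Gal4 transactivation in transfected HepG2; 24 h exposure; RT-PCR/capillary electrophoresis readout of reporter mRNA, DMSO baseline.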

| SMILES | outcome |
| --- | --- |
| COc1cccc(-c2ccc(/C=C\CN3CCCCCC3)cc2Cl)c1 | inactive |
| On1ccccc1=S | inactive |
| CCCCCCCCCCCCCCCO | inactive |
| C=CC(=C)CCC=C(C)C | inactive |
| CCC(C)(C)C(=O)O[C@H]1C[C@@H](C)C=C2C=C[C@H](C)[C@H](CC[C@@H]3C[C@@H](O)CC(=O)O3)[C@H]21 | inactive |
| Nc1nc2ncc(CNc3ccc(C(=O)N[C@@H](CCC(=O)O)C(=O)O)cc3)nc2c(=O)[nH]1 | inactive |

Target: Retinoic acid receptor RXR-alpha (Homo sapiens) (UniProt P19793)
Sequence (P19793 whole entry, looked up): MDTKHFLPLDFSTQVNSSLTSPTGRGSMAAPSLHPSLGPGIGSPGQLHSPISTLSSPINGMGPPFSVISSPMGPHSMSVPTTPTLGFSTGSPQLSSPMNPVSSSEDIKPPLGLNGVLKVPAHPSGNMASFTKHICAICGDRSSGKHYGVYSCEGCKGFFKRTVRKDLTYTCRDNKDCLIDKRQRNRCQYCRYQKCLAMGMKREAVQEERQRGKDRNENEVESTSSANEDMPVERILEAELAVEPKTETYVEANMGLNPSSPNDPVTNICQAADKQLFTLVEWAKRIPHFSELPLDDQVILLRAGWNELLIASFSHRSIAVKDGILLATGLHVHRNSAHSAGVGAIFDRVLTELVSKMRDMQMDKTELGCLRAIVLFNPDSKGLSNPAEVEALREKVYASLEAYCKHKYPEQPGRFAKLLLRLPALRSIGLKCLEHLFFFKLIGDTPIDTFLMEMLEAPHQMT
Experiment: ATG_RXRa_TRANS: Attagene TRANS-FACTORIAL HepG2 Assay for human Retinoid X Receptor alpha (RXRa) (AID 2283012)
Outline: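 Measures exogenous chimeric NR-GAL4 activity in transfected HepG2 liver cells after 24 h of dosing. Induced reporter mRNA was detected by RT-PCR with capillary electrophoresis, and gain of signal was analysed against DMSO.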

| SMILES | outcome |
| --- | --- |
| COc1cccc(-c2ccc(/C=C\CN3CCCCCC3)cc2Cl)c1 | inactive |
| On1ccccc1=S | inactive |
| O=C1OC(=O)C2C3C=CC(C3)C12 (centres undefined) | inactive |
| CCOCCOCCOCCO | inactive |
| COCCOc1cc2cc(C(=O)NC3CCN(C(C)C)CC3)n(CC(=O)Nc3ccc(Cl)cn3)c2cn1 | inactive |
| CC(=O)OC[C@H]1O[C@@](COC(C)=O)(O[C@H]2O[C@H](COC(C)=O)[C@@H](OC(C)=O)[C@H](OC(C)=O)[C@H]2OC(C)=O)[C@@H](OC(C)=O)[C@@H]1OC(C)=O | inactive |
| O=C(CCCCCCCCc1cccnc1)N1CCC(C=C(c2ccccc2)c2ccccc2)CC1 | inactive |
| COC(=O)CC(=O)OC | inactive |
| CCCCCCCCCCCCCCCO | inactive |
| CC(C)=CCC/C(C)=C\CO | inactive |
| CCOc1cccc(-n2cc(C(=O)N3CCN(c4cc(C(=O)O)c5ccccc5c4)CC3)nc2-c2ccc(C)cc2)c1 | inactive |
| CC(C)CC(C)(O)C#CC(C)(O)CC(C)C (centres undefined) | inactive |
| Cn1c(=O)cc(Oc2ccc(F)cc2F)c2cnc(NCC(C)(C)O)nc21 | inactive |
| CN(C)c1ccc(N=NS(=O)(=O)O)cc1 | inactive |
| CCC(C)(C)C(=O)O[C@H]1C[C@@H](C)C=C2C=C[C@H](C)[C@H](CC[C@@H]3C[C@@H](O)CC(=O)O3)[C@H]21 | inactive |
| Nc1nc2ncc(CNc3ccc(C(=O)N[C@@H](CCC(=O)O)C(=O)O)cc3)nc2c(=O)[nH]1 | inactive |
| O=C(O)c1cc(N=Nc2ccc(S(=O)(=O)Nc3ccccn3)cc2)ccc1O | inactive |
| Cn1c(=O)c2c(ncn2C)n(C)c1=O | inactive |
